According to PubChem BioAssay (NCATS):
Records with an inconclusive call do not appear. Activity calls are given as the source filed them. Calls come from the whole dose curve; as a rule, active = well fitted inhibition curve with a large enough effect; inconclusive = small, poorly fitted or top-dose-only effect; inactive = no such curve, though single readings can be large or run the other way.

Target: Retinaldehyde dehydrogenase 3 (Homo sapiens) (UniProt P47895)
Test: qHTS for Inhibitors of the Aldehyde Dehydrogenase Family (ALDH1A3) Primary screen (AID 2061315);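 note: plate controls were DMSO vehicle for no effect and reference inhibitor for full effect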
Conditions: ALDH inhibition qHTS; series mostly up to 56 µM; activity change, negative = inhibition: at the top concentration

Row | SMILES | activity change, negative = inhibition
1 | Cc1cc2c(s1)c1cnn(Cc3ccc(C(C)(C)C)cc3)c(=O)c1n2C | 15.9% (inactive)
2 | COc1ccc(C(=O)Nc2ccc(-c3nc4ccccc4[nH]3)cc2)cc1OC | -12.3% (inactive)
3 | COc1ccccc1OCCN1CC(COc2cccc3[nH]c4ccccc4c23)OCC1=O (stereo not given) | -17.9% (inactive)
4 | Cc1cc(C)nc(NC(=S)N2CCN(c3cccc4nccn34)CC2)c1 | -11.3% (inactive)
5 | CCOc1ccccc1-c1nnc2n1N=C(c1c(OC)cccc1OC)CS2 | 6.44% (inactive)
6 | Cc1ccc(NS(=O)(=O)c2ccc3c(c2)CCC(=O)N3C)cc1Cl | 7.96% (inactive)
7 | O=C(Cc1ccc(Cl)c(Cl)c1)Nc1ccc([S+](=O)([O-])Nc2ccc([N+](=O)[O-])cc2)cc1 | 5.99% (inactive)
8 | Nc1cccc([S+](=O)([O-])N2CCCN([S+](=O)([O-])c3cccc(N)c3)CC2)c1 | -8.9% (inactive)
9 | Cc1ccc(OCCn2c(CCNC(=O)c3c(F)cccc3F)nc3ccccc32)cc1 | 0.725% (inactive)
10 | Cc1cc(C)nc(NC(=S)N2CCN(c3nsc4ccccc34)CC2)c1 | 2.54% (inactive)
11 | CC(C)(C)Cc1nnc(NC(=O)CSc2ccccc2)s1 | -3.6% (inactive)
12 | Cc1cc(NS(=O)(=O)c2ccc(NC(=O)Cc3ccc(Cl)cc3)cc2)no1 | -0.0308% (inactive)
13 | Cc1cc(Nc2ncc3cc(-c4c(Cl)cccc4Cl)c(=O)n(C)c3n2)ccc1F | -0.485% (inactive)
14 | O=S(=O)(c1ccc2c(c1)OCCO2)N1CCN(S(=O)(=O)c2ccc(F)c(F)c2F)CC1 | -3.71% (inactive)
15 | NCCC(=O)Nc1cccc(-c2nn3c(=O)cc(N4CCNCC4)nc3s2)c1 | 33.4% (inactive)
16 | CNc1oc(-c2ccc(F)cc2)nc1C#N | 2.65% (inactive)
17 | O=C(OCC#CCSc1nnc(-c2cccc3ccccc23)o1)c1csc2ccccc12 | -7.53% (inactive)
18 | N#Cc1nc(-c2cccc3ccccc23)oc1NCC#CCOC(=O)c1cccs1 | 11.8% (inactive)
19 | Cc1ccc(-c2ccc(=O)n(CCN)n2)cc1 | 5.55% (inactive)
20 | COc1cccc(CCN2C(=O)c3ccccc3NC2c2ccc(OC)c(COc3c(C)cc(NC(C)=O)cc3C)c2)c1 (stereo not given) | -9.84% (inactive)

Row | SMILES | activity change, negative = inhibition
21 | COC(=O)C1=C(C)NC(COC(N)=O)=C(C(=O)OC(C)C)C1c1cccc(Cl)c1Cl (stereo not given) | 0.383% (inactive)
22 | CC(C)c1ccccc1-c1nc(NCc2ccc(-c3cccnc3)cc2)c2sccc2n1 | -16.7% (inactive)
23 | COc1ccc(NC(=O)C(OC(=O)CNC(=O)c2ccccc2)c2ccccc2)c(C)c1 (stereo not given) | -1.97% (inactive)
24 | O=C1CCCC2=C1C(c1cccnc1)N=C(Nc1nc3ccccc3o1)N2 (stereo not given) | -0.82% (inactive)
25 | N#Cc1ccc(C[C@@H](NS(=O)(=O)c2ccc(C(=O)O)cc2)C(=O)O)cc1 | -4.42% (inactive)
26 | CC[C@H]1OC(=O)[C@H](C)[C@@H](O[C@H]2C[C@@](C)(OC)[C@@H](O)[C@H](C)O2)[C@H](C)[C@@H](O[C@@H]2O[C@H](C)C[C@H](N(C)C)[C@H]2O)[C@](C)(O)C[C@@H](C)/C(=N/OCOCCOC)[C@H](C)[C@@H](O)[C@]1(C)O | 14.1% (inactive)
27 | CN(C)c1ccc(-c2cc(O)c3ncccc3c2)cc1 | -27.3% (inactive)
28 | Oc1cccc2c(-c3nn[nH]n3)ccnc12 | 10.3% (inactive)
29 | CC(C)c1ccccc1-c1nc2c(c(NCc3ccc(-c4cccnc4)cc3)n1)CNC2 | -16.9% (inactive)
30 | COc1ccc(-c2ccc3ncnc(N(C)Cc4csc(C)n4)c3c2)cc1OC | -2.08% (inactive)
31 | O=S1(=O)N=C(Oc2ccccc2-c2ccccc2)c2ccccc21 | -19% (inactive)
32 | O=C(O)c1cccc(-c2cccc(-c3nn4c(=O)cc(N5CCNCC5)nc4s3)c2)c1 | 4.97% (inactive)
33 | COC(=O)c1ccc2c(c1)/C(=C/c1cc(Br)c(O)c(Br)c1)C(=O)N2 | 0.389% (inactive)
34 | CC(=O)Nc1sc2c(c1-c1cccc3c1sc1ccccc13)CCNC2 | -3.57% (inactive)
35 | Oc1ccc(CCc2ccccc2)c2cccnc12 | -3.25% (inactive)
36 | Cc1ccc(S(=O)(=O)Nc2cnccc2C(=O)Nc2nc(-c3ccc(Oc4ccccc4)cc3)cs2)cc1 | 14.3% (inactive)
37 | CCC(=O)NC(c1cc(Cl)c2cccnc2c1O)C1CC1 (stereo not given) | -14.7% (inactive)
38 | COc1ccc(-c2nnc3n2N=C(c2c(OC)cccc2OC)CS3)c(OC)c1 | 5.54% (inactive)
39 | Cc1cc(C)n2ncc(C(=O)Nc3ccccc3Sc3ccccc3)c2n1 | -7.43% (inactive)
40 | COc1ccc(NC(=O)c2cc(-c3ccc(C)c(C)c3)nc3ccccc23)cc1 | 4.42% (inactive)
